High-throughput results deposited in PubChem BioAssay by The Scripps Research Institute Molecular Screening Center.
PRMT1 FP inh: PRMT1 methyltransferase inhibitors, primary screen, biochemical, fluorescence polarization; Protein arginine N-methyltransferase 1 (Homo sapiens), Q99873; 370,000 compounds, 1.3% hits; recombinant PRMT1, activity-based probe fluorescence polarization; inhibition, % at 2.79 µM;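 active means inhibition above about 21% made by adding two undisclosed values, limit read from the data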
ABHD5-PLIN5 inh: ABHD5-PLIN5 interaction inhibitors, primary screen, cell lysate, split luciferase complementation, luminescence. Split G. princeps luciferase complementation, 4 h. inhibition, % at 4 µM. 360,000 compounds, 0.78% hits. AID 602281, 2012;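 active means inhibition above the mean inhibition across every tested compound plus 3 SD, cut at about 22% in these data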;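 further: 0% = DMSO only wells and the 100% control is not disclosed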
MBD2 inh: inhibitors of MBD2 binding to methylated DNA, primary screen, biochemical, TR-FRET, DNA-binding domain, human; Methyl-CpG-binding domain protein 2 (Homo sapiens), Q9UBB5; AID 686964, 2013; 370,000 compounds, 0.31% hits; MBD2 binding to methylated oligonucleotide; inhibition, % at 4.4 µM; in the data active means inhibition above about 13%
UHRF1 MBD2 ctr: UHRF1 methylated DNA binding inhibitors, primary screen, counter-screen for MBD2 inhibitor project, biochemical, TR-FRET, human UHRF1, single concentration. E3 ubiquitin-protein ligase UHRF1 (Homo sapiens), Q96T88. UHRF1 binding to methylated oligo. inhibition, % at 4.4 µM. 370,000 compounds, 0.75% hits. AID 687016, 2013; in the data active means inhibition above about 21%;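 further: UHRF1 SRA domain binding a hemimethylated CpG hairpin DNA probe; 0% = median of test compound wells and 100% = reference inhibitor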
LEDGF integ inh: blockers of LEDGF/p75-dependent integrase strand transfer – biochemical, TR-FRET, high throughput, primary screen | HIV-1 integrase (with human LEDGF/p75) | TR-FRET IN-LEDGF/p75 DNA integration, Eu/Cy5 | inhibition, % at 3.7 µM | 370,000 compounds, 0.64% hits | AID 743269, 2014;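 active means inhibition above the screen-wide mean plus 3 SD, cut at about 13% in these data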;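 further: signal is the Cy5 over europium emission ratio at 671 and 618 nm; 0% = plate median of compound wells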
rCAG binder: binders of r(CAG) RNA repeats, primary screen, biochemical, fluorescence; r(CAG) RNA repeat, TO-PRO-1 dye displacement fluorescence; inhibition, % at 3 µM; 370,000 compounds, 1.3% hits;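 active means inhibition above the plate cutoff, the mean of all test compounds on that plate plus 3 SD, cut at about 35% in these data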;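 further: 0% = DMSO alone and 100% = 100 µM mitoxantrone as full dye displacement; higher means more dye released from RNA so lower well fluorescence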
PRMT1 inh conf: PRMT1 methyltransferase inhibitors, confirmation, biochemical, fluorescence polarization, triplicate; shares compounds with PRMT1 FP inh; recombinant His-PRMT1, activity-based probe fluorescence polarization; inhibition, % at 2.79 µM; 3,300 compounds, 42% hits; AID 687036, 2013;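 active means mean inhibition across replicates above the hit cutoff derived for the earlier primary screen, cut at about 22% in these data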
Starred values were filed as active, the others as inactive; / = no result given. Sampled rows, rich in hits. Any-hit rate of the full collection: about 4.1%.

SMILES	PRMT1 FP inh	ABHD5-PLIN5 inh	MBD2 inh	UHRF1 MBD2 ctr	LEDGF integ inh	rCAG binder	PRMT1 inh conf
O=C(O)c1cc(-c2ccc3ccccc3n2)nc2ccccc12	-1	6	-4	2	4	2	/
C/C(CCc1oc2ccc(Br)cc2c1-c1ccc(C)o1)=N/O	3	0	-1	6	2	3	/
COC(=O)[C@@]12CCCCC3=C1N(CCC3)C(=O)[C@H]2CC(=O)NCc1ccc(OC)c(OC)c1	-2	/	-2	0	4	0	/
CCN(CC)C(=O)CC[C@H]1CC[C@]2(CCCN(Cc3ccc(OC)cc3)C2)O1	-3	/	1	-1	1	-3	/
O=C(COC(=O)COc1ccccc1)Nc1ncc([N+](=O)[O-])s1	40*	-25	2	7	32*	34	15
CCCCCCn1c(-c2cccs2)n[nH]c1=S	41*	-16	2	15	-1	3	5
CC(C)(C)NC(=O)/C(=C/c1ccco1)c1ccccc1	4	9	0	3	-2	3	/
O=C(O)/C=C/C(=O)Nc1ccc(OC(F)(F)F)cc1Br	50*	4	4	1	-2	4	5
O=C(/C=C/c1cccnc1)c1ccccc1O	-1	13	-2	-1	0	1	/
COc1ccc(/C=C2\SC(=O)N(CCCC(=O)Nc3ccc(C(=O)O)cc3)C2=O)cc1OC	-1	4	0	0	0	5	/
O=C(NCc1ccco1)c1cccnc1-c1nc2ccccc2s1	42*	-4	6	1	2	7	46*
Oc1ccc(CNc2ccccc2C(F)(F)F)c2cccnc12	47*	/	-2	-7	-7	/	33*
OC[C@@H]1CC[C@@H]2O[C@H](CCc3ccc(-c4ccc(F)cc4)cc3)[C@@H](n3cc(C4CC4)nn3)C[C@@H]2O1	0	/	4	4	-3	8	/
Cc1cccc(NC(=O)CSCC(=O)Nc2cc(Cl)ccc2N2CCN(C)CC2)c1	0	14	3	0	-1	-5	/
CC(=Nc1ccccc1)c1sc2ccccc2c1O	33*	-3	-4	-3	0	-1	32*
Cn1ncc2c1NC(c1ccc(F)cc1)SCC2=O (centres undefined)	34*	-10	0	-2	1	1	55*
CC(=O)c1sc(-c2ccccc2)cc1NS(=O)(=O)c1ccc(C)cc1	0	-2	3	5	2	9	/
O=C(NNc1nc2cc3c(cc2s1)OCCO3)c1ccc(F)cc1	33*	-6	2	-1	1	5	-1
COc1ccc(CCNCCC(=O)Nc2c(C)cc(C)cc2C)cc1OC	-3	5	-3	-2	-1	-2	/
CCc1c(O)nc(SCC(=O)Nc2ccccc2)n(-c2ccccc2C)c1=O	36*	11	4	2	0	5	20
O=C(OCC(=O)C12CC3CC(CC(C3)C1)C2)c1ccc(O)cc1	56*	-3	-3	2	-1	4	-7
Cc1ccccc1CNC1CCC12CCC(c1ccccc1)CC2 (centres undefined)	-9	/	0	0	2	/	/
Cc1ccc(/C=C/C(=O)OCc2nc(N)nc(Nc3ccccc3C)n2)o1	34*	8	-3	-1	2	2	-6
CCOC(=O)N1CCN(C(=O)C[C@@H]2C[C@@]3(C(=O)OCC)CCCC=C3N(Cc3ccccc3)C2=O)CC1	-6	-1	-3	-2	5	0	/
CC[n+]1c(C)sc2cc(C)ccc21	74*	-5	-6	0	2	3	16
SMILES	PRMT1 FP inh	ABHD5-PLIN5 inh	MBD2 inh	UHRF1 MBD2 ctr	LEDGF integ inh	rCAG binder	PRMT1 inh conf
CC(=O)CC[C@H]1CC[C@]2(CCCN(S(=O)(=O)C3CCCCC3)C2)O1	4	/	0	-1	-2	1	/
CCOc1ccc(CCNC(=O)C2CC(=O)N(CCc3ccccc3)C2)cc1OCC (centres undefined)	-2	8	-2	0	3	-6	/
CCOC(=O)C1(C(=O)OCC)N=C(c2ccccc2)C=C1c1ccccc1	1	/	-10	-3	-1	4	/
COc1ccc(Nc2cccccc2=O)cc1	1	0	-2	0	-3	-2	/
COC(=O)c1cc2c(c3c4cc(F)ccc4n(S(=O)(=O)c4cccc(C)c4)c13)C(=O)N(Cc1ccccc1OC)C2	-3	/	-1	2	-3	13	/
CCN1CC=C2C(C#N)=C(N)C(C#N)(C#N)[C@H](c3cccc(OC)c3OC)[C@H]2C1	37*	0	-5	-1	-5	-33	10
COc1ccc(C2C(C(=O)Nc3ccc(F)cc3F)CCC(=O)N2c2ccc(OC)cc2)cc1 (centres undefined)	-1	/	1	0	2	1	/
CCOC(=O)NC1(NCc2ccccc2)Oc2ccccc2O1	26*	3	-2	-2	3	-6	5
CCN(CC)c1ccc(NC(=O)c2cccc(C)c2)cc1S(=O)(=O)Nc1ccccc1OC	34*	-3	-2	0	-2	14	4
COC(=O)c1sc(-c2ccccc2)cc1NC(=O)C1CC1	0	-2	1	-3	-4	0	/
COc1ccc(CCNC(=O)NC2CCCCC2)cc1OC	-2	7	-2	2	1	-2	/
Cc1ccc(-n2c(N)c(C(=O)N3CCN(C)CC3)sc2=S)cc1	86*	-14	-3	1	0	-3	71*
c1nc(SSc2ncnc3nc[nH]c23)c2[nH]cnc2n1	48*	-18	0	0	-4	1	96*
CCOc1cc(/C=C(/C#N)C(=O)Nc2ccc(OC)cc2)ccc1OCc1ccc(C(=O)O)cc1	1	5	4	1	-2	-3	/
Cn1cc(P(=O)(N2CCOCC2)N2CCOCC2)cc1P(=S)(N1CCOCC1)N1CCOCC1	30*	-13	5	0	-1	1	40*
Cc1sc2ccccc2[n+]1CC(=O)O	48*	0	-5	0	0	2	54*
Cc1ccc(SC2CC(=O)N(c3ccc4c(c3)OCCO4)C2=O)cc1 (centres undefined)	36*	-2	-1	3	-2	-5	26*
O=[N+]([O-])c1cccc(S(=O)(=O)Nc2ccccn2)c1	-1	-4	-1	0	0	-1	/
COc1cccc(C(=O)N[C@H](C(=O)N2CCC[C@H]2C(=O)NC2CCCC2)c2ccccc2)c1	-1	/	1	-2	-2	-3	/
COc1ccc2cc(C(c3nnnn3C(C)(C)C)N3CCSCC3)c(=O)[nH]c2c1 (centres undefined)	34*	-25	-6	-7	2	9	-6
CN1CC=C2C(C#N)=C(N)C(C#N)(C#N)[C@H](c3cccc(Cl)c3)C2C1 (some centres undefined)	26*	-10	0	-3	2	-16	13
